{
  "source": "PubChem BioAssay AID1832",
  "about": "(Broad Institute, 2009)",
  "note": "In all, about 300,000 compounds went through this assay and about 1,100 (0.37%) were called active. This excerpt belongs to a sample that is enriched for actives. Values without a mark were called inactive.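 How the source made its calls: active means inhibition past about -25% in most replicates, and total fluorescence under double the plate's negative control median (limit read from the data); inconclusive means replicates evenly split on the limit, or fluorescence at least double controls; inactive means too little inhibition in most replicates.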",
  "data": [
    {"molecular_target": "Zinc finger protein mex-5 (Caenorhabditis elegans) (UniProt Q9XUB2)", "sequence (Q9XUB2 whole entry, looked up)": "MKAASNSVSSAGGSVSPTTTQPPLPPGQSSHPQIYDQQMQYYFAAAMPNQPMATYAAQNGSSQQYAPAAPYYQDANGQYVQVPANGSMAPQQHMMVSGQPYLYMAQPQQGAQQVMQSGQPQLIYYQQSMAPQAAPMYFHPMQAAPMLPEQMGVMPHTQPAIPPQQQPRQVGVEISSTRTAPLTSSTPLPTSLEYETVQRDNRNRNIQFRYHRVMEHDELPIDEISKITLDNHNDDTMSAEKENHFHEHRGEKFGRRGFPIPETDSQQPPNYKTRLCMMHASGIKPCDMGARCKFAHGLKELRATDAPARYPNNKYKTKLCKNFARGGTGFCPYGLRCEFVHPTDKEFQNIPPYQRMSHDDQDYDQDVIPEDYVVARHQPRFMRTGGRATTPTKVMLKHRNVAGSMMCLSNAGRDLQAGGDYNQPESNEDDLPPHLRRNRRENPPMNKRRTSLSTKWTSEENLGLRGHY", "experiment": "MEX-5 zinc finger RNA-binding disruptors – biochemical, C. elegans, fluorescence polarization, MLPCN library, primary screen (AID 1832);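 further: 0% = DMSO and -100% = 5 µM competing unlabeled TCR2 RNA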", "settings": "MEX-5/FITC-TCR2 RNA binding, at 10 µM, active compounds read low", "values": [
      {"smiles": "COc1ccc(N2C(=O)/C(=C/c3ccco3)C(=O)NC2=S)cc1", "activity score (negative = inhibition of binding)": "-95.1% (active)"},
      {"smiles": "COc1cccc(-c2nc3ccc(N4CCN(C)CC4)cc3[nH]2)c1", "activity score (negative = inhibition of binding)": "2.54%"},
      {"smiles": "CN(C)CC1CCCCC1OC(=O)c1ccc(Cl)c(Cl)c1", "note": "(stereo not given)", "activity score (negative = inhibition of binding)": "-0.533%"},
      {"smiles": "Cc1cccc(N2C(=O)NC(=O)/C(=C\\c3cnn(-c4ccccc4)c3)C2=O)c1", "activity score (negative = inhibition of binding)": "1.06%"},
      {"smiles": "O=C1NC(=O)N(c2ccccc2)C(=O)/C1=C/c1ccc([N+](=O)[O-])s1", "activity score (negative = inhibition of binding)": "-35.6% (active)"},
      {"smiles": "Cc1cc(/C=C2/C(=O)NC(=O)N(Cc3ccco3)C2=O)c(C)n1-c1ccc(C(=O)O)cc1", "activity score (negative = inhibition of binding)": "-4.55%"},
      {"smiles": "COc1ccc2[nH]c3c(c2c1)CCN[C@H]3C", "activity score (negative = inhibition of binding)": "2.22%"},
      {"smiles": "COc1ccc(CN2C(=O)NC(=O)/C(=C\\c3ccc(OC)c(OC)c3OC)C2=O)cc1", "activity score (negative = inhibition of binding)": "7.01%"},
      {"smiles": "O=C1NC(=O)N(c2ccc(F)cc2)C(=O)/C1=C/c1ccc2c(c1)CCCN2Cc1ccccc1", "activity score (negative = inhibition of binding)": "-7.18%"},
      {"smiles": "O=Cc1cn(Cc2ccc(F)cc2Cl)c2ccccc12", "activity score (negative = inhibition of binding)": "-1.5%"}
    ]}
  ]
}
